Values joined by “and” are separate entries in the source; they are usually repeats but may differ in a detail not shown here. Equal values may be shown once. Records with an inconclusive call do not appear. The source holds several records for some structures; these can differ, active in one and inactive in another. Active and inactive are the calls of the source. The calls were made as follows: active = hit-call score of the fitted dose curve at least 0.9, where 1 is the maximum; inconclusive = response in the unintended direction; inactive = score below 0.9.

For this test, the target named is Cellular tumor antigen p53 (Homo sapiens) (UniProt P04637). Briefly: TOX21_p53_BLA_p4_ratio: Tox21 HCT-116 p53 Agonism Beta-lactamase Assay, Ratio, Phase 4 (AID 2283601). The text has this: TOX21_p53_BLA_p4 is a cell-based, single-readout assay that uses HCT116, a human intestinal cell line, […] in a 1536-well plate.TOX21_p53_BLA_p4_ratio is an assay readout measuring reporter gene via receptor activity and designed using inducible reporter (beta lactamase induction) detected with GAL4 b-lactamase reporter gene. The signal is derived from the ratio of cleaved (ch2) to uncleaved (ch1)reporter gene substrate used as the measure of target activity.Data from the assay component TOX21_p53_BLA_p4_ratio was analyzed into 1 assay endpoint. This assay endpoint, TOX21_p53_BLA_p4_ratio, was analyzed in the positive analysis fitting direction relative to DMSO as the negative control and baseline of activity. Using a type of inducible reporter, gain-of-signal activity can be used to understand changes in the reporter gene as they relate to the gene TP53. Furthermore, this assay endpoint can be referred to as a primary readout, because this assay has produced multiple assay endpoints where this ratio serves a reporter gene function to understand target activity. To generalize the intended target to other relatable targets, this assay endpoint is annotated to the DNA binding intended target family, where the subfamily is tumor suppressor.
Sequence of Cellular tumor antigen p53 (Homo sapiens) (P04637 whole entry, looked up, the tested form may be a part): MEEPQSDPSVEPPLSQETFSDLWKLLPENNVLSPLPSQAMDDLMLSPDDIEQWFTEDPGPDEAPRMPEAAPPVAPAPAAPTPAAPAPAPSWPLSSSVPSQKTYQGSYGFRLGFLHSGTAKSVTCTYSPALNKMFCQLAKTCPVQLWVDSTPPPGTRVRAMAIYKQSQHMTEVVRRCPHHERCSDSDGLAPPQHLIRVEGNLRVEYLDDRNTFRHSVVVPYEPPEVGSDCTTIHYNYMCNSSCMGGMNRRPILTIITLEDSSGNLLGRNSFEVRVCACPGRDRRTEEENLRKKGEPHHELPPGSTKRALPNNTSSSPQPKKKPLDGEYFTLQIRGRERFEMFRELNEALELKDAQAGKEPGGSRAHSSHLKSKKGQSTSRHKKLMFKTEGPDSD
Thawing Method: Place 14 mL of pre-warmed thaw medium into a 15 mL of conical tub. Remove the vial of cells to be thawed from liquid nitrogen and thaw rapidly by placing at 37C in a water bath with gentle agitation for 1-2 minutes. Decontaminate the vial by wiping with 70% ethanol before opening in a biological safety cabinet. Transfer the vial contents drop-wise into 14 mL of thaw medium in a sterile 15-mL conical tub. Centrifuge cells at 900 rpm for 4 minutes and resuspend in thaw medium. Transfer contents to the T75 tissue culture flask containing Thaw Medium and place flask in a humidified 37C/5% CO2 incubator. Switch to growth medium at first passage.Propagation Method: Aspirate medium, rinse once in DPBS, add 0.25% Trypsin/EDTA and swirl to coat the cell evenly. Add an equal volume of Growth Medium to inactivate Trypsin after 2-3 minutes incubation at 37C. Centrifuge cells at 900 rpm for 4 minutes and resuspend in growth medium. Cell should be passage or fed at least twice a week.Assay Protocol: Harvest cells from culture in growth medium and resuspend in assay medium. 2.2 Dispense 4000 cells/5 uL/well into 1536-well black/clear bottom plates using a Multidrop dispenser. After the cells were incubated at 37C for 5 hours, 23 nL of compounds dissolved in DMSO were transferred to the assay plate by a PinTool resulting in a 217-fold dilution. Incubate the plates for 16 hours at 37C, 5% CO2. Add 1 uL of 6X LiveBLAzer FRET B/G (CCF4-AM) Substrate Mixture to each well using a BioRAPTR dispenser and incubate the plates at room temperature for 2 hours. Measure fluorescence intensity at 460 and 530 nm emission and 405 nm excitation by an Envision detector. Data is expressed as the ratio of 460nm/530nm emissions. Add 4 uL of Cell-titer Glo to each well using BioRAPTR and incubate the plates at room temperature for 2 hours. Measure fluorescence intensity by a VewLux plate reader.
Turning to `CON=C(C(=O)OC)c1ccccc1CON=C(C)c1cccc(C(F)(F)F)c1`, the AC50 – broadly, the concentration giving half of the maximal activity seen – was 1.65 µM (active).
For `CCOC(=O)COc1cc(-c2nn(C)c(OC(F)F)c2Cl)c(F)cc1Cl`, the result was inactive.
Turning to `N#CSCSC#N`, the AC50 is 36.5 µM (active) and 18.1 µM (active).
Turning to `CCOP(=S)(OCC)SCCSCC`, the result was inactive.
Same read-out and setting: as for `CC(Oc1cccc(Cl)c1)C(=O)O` (stereo not given), the entry is “inactive”; as for `Nc1nc(N)nc(NC2CC2)n1`, “inactive”; as for `CCOP(=S)(OCC)OC(Cl)C(Cl)(Cl)Cl` (stereo not given), “inactive”.
The same measure, in the same setting: in the case of `CNC(=O)Oc1cccc2c1OC(C)(C)O2` it was “inactive”.
On to `CCCSP(=O)(OCC)Oc1ccc(Br)cc1Cl` (stereo not given), for which the outcome was inactive.
On the same count and under the same terms, as for `CC(C1CC1)C(O)(Cn1cncn1)c1ccc(Cl)cc1` (stereo not given), the entry is “inactive”.
In the case of `C[N+]1(C)CCCCC1`, the result was inactive.
For `C[Si](Cn1cncn1)(c1ccc(F)cc1)c1ccc(F)cc1`, the result was inactive and the AC50 was 55.6 µM (active).
As to `CCC(CC)Nc1c([N+](=O)[O-])cc(C)c(C)c1[N+](=O)[O-]`, the outcome was inactive.
On to `FC(F)C(F)(F)OCC(Cn1cncn1)c1ccc(Cl)cc1Cl` (stereo not given), for which the result was inactive.
`CCOP(=S)(OCC)Oc1ccc2c(C)c(Cl)c(=O)oc2c1`: the result was inactive.
`CCCCSP(=O)(SCCCC)SCCCC`: the result was inactive.
As to `COP(=O)(OC)C(O)C(Cl)(Cl)Cl` (stereo not given), the outcome was inactive.
On the same count and under the same terms, as for `CC(COc1ccc(Oc2ccccc2)cc1)Oc1ccccn1` (stereo not given), the entry is “inactive”.
In the case of `C#CC(C)(C)NC(=O)c1cc(Cl)cc(Cl)c1`, the outcome was inactive.
Take `Cc1nn(-c2cc(NS(C)(=O)=O)c(Cl)cc2Cl)c(=O)n1C(F)F`: the outcome was inactive.
Take `CC1=NNC(=O)N(/N=C/c2cccnc2)C1`: the result was inactive.
Regarding `CCc1cccc(C)c1N(C(=O)CCl)C(C)COC` (stereo not given), the outcome was inactive.
Regarding `COc1cccc(C(=O)NN(C(=O)c2cc(C)cc(C)c2)C(C)(C)C)c1C`, the result was inactive.
Turning to `CCC(=NOC/C=C/Cl)C1=C(O)CC(C2CCOCC2)CC1=O` (stereo not given), the outcome was inactive.
With `COc1cc(OC)nc(Sc2cccc(Cl)c2C(=O)O)n1`, the result was inactive.
For `CCC(=O)Nc1ccc(Cl)c(Cl)c1`, the result was inactive.
For `CCNc1nc(Cl)nc(NC(C)(C)C#N)n1`, the result was inactive.
With `CC[C@H](C)[C@H]1O[C@]2(C=C[C@@H]1C)C[C@@H]1C[C@@H](C/C=C(\C)[C@@H](O[C@H]3C[C@H](OC)[C@@H](O[C@H]4C[C@H](OC)[C@@H](NC)[C@H](C)O4)[C@H](C)O3)[C@@H](C)/C=C/C=C3\CO[C@@H]4[C@H](O)C(C)=C[C@@H](C(=O)O1)[C@]34O)O2`, the AC50 is 32.7 µM (active).
For `CSC1=N[C@@](C)(c2ccccc2)C(=O)N1Nc1ccccc1`, the result was inactive.
On to `CC(C)=CC1C(C(=O)OCN2C(=O)C3=C(CCCC3)C2=O)C1(C)C` (stereo not given), for which the outcome was inactive.
In the case of `CSc1nnc(C(C)(C)C)c(=O)n1N`, the outcome was inactive.
On to `Cc1cc(C2CC2)nc(Nc2ccccc2)n1`, for which the AC50 is 72.6 µM (active).
`CCOP(=S)(Oc1cnc(C(C)(C)C)nc1)OC(C)C` (stereo not given): the result was inactive.
With `CCCCOC(=O)[C@@H](C)Oc1ccc(Oc2ccc(C#N)cc2F)cc1`, the outcome was inactive.
As to `CCCOCC(=Nc1ccc(Cl)cc1C(F)(F)F)n1ccnc1`, the AC50 was 46.2 µM (active).
For the compound `CNC(=O)ON=C(C)SC`, the result was inactive.
With `CCOC(=O)CC(SP(=O)(OC)OC)C(=O)OCC` (stereo not given), the outcome was inactive.
With `CC(=NC#N)N(C)Cc1ccc(Cl)nc1`, the outcome was inactive.
For the compound `COc1ccc(C(=CC(=O)N2CCOCC2)c2ccc(Cl)cc2)cc1OC`, the outcome was inactive.

(Values after PubChem BioAssay (EPA / NIEHS).)
